The source made the active and inactive calls.
Assays:
[1] = binders of probe aFSTL3 on microarray, primary screen, stem cell growth factor project, biochemical, small-molecule microarray, fluorescence 635/667 (AID 1064); conditions: higher = more signal;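 note: measures binding of the biotinylated anti-FSTL3 antibody to printed compounds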
[2] = binders from COS7 lysate, DM2A8 probe, primary screen, torsin A project, cell lysate, small-molecule microarray, fluorescence 635/667 (AID 1065); conditions: higher = more signal, COS7 lysate expressing mutant human TOR1A
[3] = binders of probe aFGF2 on microarray, primary screen, stem cell growth factor project, biochemical, small-molecule microarray, fluorescence 635/667 (AID 1067); conditions: higher = more signal;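 note: measures binding of biotinylated aFGF2 protein to printed compounds on slides; z-score merges feature fluorescence and signal-to-noise across triplicate slides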
[4] = binders of probe aFGF10 on microarray, primary screen, stem cell growth factor project, biochemical, small-molecule microarray, fluorescence 635/667 (AID 1071); conditions: higher = more signal;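 note: score merges 667 nm spot intensity and signal to noise from triplicate slides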
[5] = target: Neurogenic locus notch homolog protein 2 (Homo sapiens) (UniProt Q04721); assay: Notch2 binders on small-molecule microarrays, primary screen, biochemical, small-molecule microarray, 635 nm fluorescence, stem cell growth factors (AID 1073); conditions: Notch2 binding, higher = more signal
[6] = target: Pro-neuregulin-1, membrane-bound isoform (Homo sapiens) (UniProt Q02297); assay: NRG1 binders on small-molecule microarrays, primary screen, psychiatric disease protein project, biochemical, small-molecule microarray, fluorescence 635/667 (AID 1075); conditions: NRG1 binding, 635 nm fluorescence, higher = more signal;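 note: score combines 667 nm spot fluorescence with signal to noise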
[7] = system: Neuregulin-1 EGF-like domain; assay: binders of neuregulin-1 EGF-like domain, primary screen, biochemical, small-molecule microarray, 635 nm fluorescence (AID 1081); conditions: small-molecule microarray binding, higher = more signal;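 note: binding of the protein to compounds printed on small-molecule microarray slides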
[8] = FRG1 promoter luciferase signal modulators, primary screen, FRG1 inhibition for FSHD, cell-based, C2C12 myotubes, firefly/Renilla luciferase, luminescence (AID 1084); conditions: higher = more signal, called active from +8 up or from −8 down
[9] = binders of probe aFST on microarray, primary screen, stem cell growth factor project, biochemical, small-molecule microarray, fluorescence 635/667 (AID 1086); conditions: higher = more signal;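 note: score merges 667 nm fluorescence with signal-to-noise of each printed compound spot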
[10] = binders of probe aHhip on microarray, primary screen, stem cell growth factor project, biochemical, small-molecule microarray, fluorescence 635/667 (AID 1087); conditions: higher = more signal;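 note: score merges spot fluorescence at 667nm with spot signal to noise ratio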
[11] = system: PRMT1 (protein arginine N-methyltransferase 1); assay: PRMT1 binders on small-molecule microarrays, primary screen, biochemical, small-molecule microarray, 635 nm fluorescence (AID 1088); conditions: small-molecule microarray binding, higher = more signal;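 note: binding of Prmt1 protein to compounds spotted on small-molecule microarray slides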
[12] = yeast growth modulation, basal conditions, primary screen, YJM789 clinical isolate, OD600, 24 h (AID 1089);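 note: growth of clinical yeast isolate S. cerevisiae YJM 789 seeded 1000 cells per well; test concentration not given here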; conditions: S. cerevisiae YJM789 growth, higher = more signal, called active from +8 up or from −8 down
[13] = fission yeast growth modulation, primary screen, strain 972, OD600, 24 h, no modulator (AID 1090);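 note: basal condition with compound alone and no growth modifier present; test concentration not given here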; conditions: S. pombe 972 growth, higher = more signal, called active from +8 up or from −8 down
[14] = S. cerevisiae growth modulation with rapamycin, primary screen, strain BY4716, OD600, 96 h (AID 1091); conditions: higher = more signal, called active from +8 up or from −8 down; note: test concentration not given here
[15] = target: Torsin-1A-interacting protein 2 (Homo sapiens) (UniProt Q8NFQ8); assay: LULL1 binders on small-molecule microarray, primary screen, cell lysate, human LULL1 lysate, 635/667 nm fluorescence (AID 1092); conditions: hLULL1 lysate binding, 635 nm fluorescence, higher = more signal;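 note: probe is lysate of COS7 cells overexpressing human LULL1; score merges per-feature 667 nm fluorescence with signal-to-noise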
[16] = E. coli growth modulation, two-sided OD650, primary screen, E. coli filamentation project, strain DRC41, 24 h (AID 1093); conditions: OD650, 24 h, higher = more signal, called active from +8 up or from −8 down;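 note: MC1000 strain lacking acrAB efflux and sulA so SOS filamentation is blocked; test concentration not given here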
[17] = small-molecule microarray binders of probe aLefty2, primary screen, biochemical, biotinylated probe, 635/667 nm fluorescence (AID 1094); conditions: higher = more signal;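 note: score merges spot fluorescence near 667 nm with spot signal-to-noise ratio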
[18] = system: Noggin (protein binding on small-molecule microarray); assay: Noggin binders on small-molecule microarray, primary screen, biochemical, 635/667 nm fluorescence (AID 1095); conditions: 635 nm fluorescence, higher = more signal;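 note: score merges 667 nm feature fluorescence with signal to noise over triplicate slides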
[19] = target: Neurogenic locus notch homolog protein 3 (Homo sapiens) (UniProt Q9UM47); assay: NOTCH3 binders on small-molecule microarray, primary screen, biochemical, 635/667 nm fluorescence (AID 1096); conditions: NOTCH3 binding, 635 nm fluorescence, higher = more signal
[20] = small-molecule microarray binders of probe aEGFR, primary screen, biochemical, biotinylated probe, 635/667 nm fluorescence (AID 1097); conditions: higher = more signal;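 note: probe is a biotinylated anti-EGFR antibody binding compounds printed on slides; score combines fluorescence near 667 nm and signal to noise of each spot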

Torsin-1A-interacting protein 2 (Homo sapiens), sequence (Q8NFQ8 whole entry, looked up): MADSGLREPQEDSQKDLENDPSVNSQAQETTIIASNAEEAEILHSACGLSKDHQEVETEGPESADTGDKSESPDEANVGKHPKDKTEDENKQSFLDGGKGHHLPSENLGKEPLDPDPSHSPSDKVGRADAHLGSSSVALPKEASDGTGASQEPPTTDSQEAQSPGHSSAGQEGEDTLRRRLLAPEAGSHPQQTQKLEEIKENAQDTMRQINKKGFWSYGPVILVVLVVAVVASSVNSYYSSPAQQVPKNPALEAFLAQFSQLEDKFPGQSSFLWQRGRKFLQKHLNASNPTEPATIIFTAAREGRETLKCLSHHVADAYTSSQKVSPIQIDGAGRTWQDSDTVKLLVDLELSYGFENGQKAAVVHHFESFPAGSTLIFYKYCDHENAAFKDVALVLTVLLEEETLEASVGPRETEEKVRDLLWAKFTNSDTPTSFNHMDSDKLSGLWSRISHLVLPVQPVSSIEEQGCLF
Pro-neuregulin-1, membrane-bound isoform (Homo sapiens), sequence (Q02297 whole entry, looked up, the tested form may be a part, canonical isoform): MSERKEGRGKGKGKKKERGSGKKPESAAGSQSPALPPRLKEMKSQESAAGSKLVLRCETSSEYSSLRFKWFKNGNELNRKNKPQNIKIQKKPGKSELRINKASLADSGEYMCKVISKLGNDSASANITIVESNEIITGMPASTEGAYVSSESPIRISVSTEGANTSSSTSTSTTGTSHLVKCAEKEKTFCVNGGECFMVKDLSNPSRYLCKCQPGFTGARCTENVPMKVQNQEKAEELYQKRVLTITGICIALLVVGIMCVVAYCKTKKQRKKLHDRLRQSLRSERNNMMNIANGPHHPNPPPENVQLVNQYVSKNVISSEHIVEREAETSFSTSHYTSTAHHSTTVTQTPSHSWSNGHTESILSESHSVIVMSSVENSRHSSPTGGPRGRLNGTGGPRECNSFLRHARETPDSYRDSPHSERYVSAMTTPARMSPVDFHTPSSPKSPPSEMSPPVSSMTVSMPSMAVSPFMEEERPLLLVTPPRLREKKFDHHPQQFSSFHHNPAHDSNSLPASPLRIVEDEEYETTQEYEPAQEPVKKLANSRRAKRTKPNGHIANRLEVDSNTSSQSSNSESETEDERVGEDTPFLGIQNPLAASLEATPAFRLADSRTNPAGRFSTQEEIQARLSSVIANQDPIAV
Neurogenic locus notch homolog protein 3 (Homo sapiens), sequence (Q9UM47 whole entry, looked up): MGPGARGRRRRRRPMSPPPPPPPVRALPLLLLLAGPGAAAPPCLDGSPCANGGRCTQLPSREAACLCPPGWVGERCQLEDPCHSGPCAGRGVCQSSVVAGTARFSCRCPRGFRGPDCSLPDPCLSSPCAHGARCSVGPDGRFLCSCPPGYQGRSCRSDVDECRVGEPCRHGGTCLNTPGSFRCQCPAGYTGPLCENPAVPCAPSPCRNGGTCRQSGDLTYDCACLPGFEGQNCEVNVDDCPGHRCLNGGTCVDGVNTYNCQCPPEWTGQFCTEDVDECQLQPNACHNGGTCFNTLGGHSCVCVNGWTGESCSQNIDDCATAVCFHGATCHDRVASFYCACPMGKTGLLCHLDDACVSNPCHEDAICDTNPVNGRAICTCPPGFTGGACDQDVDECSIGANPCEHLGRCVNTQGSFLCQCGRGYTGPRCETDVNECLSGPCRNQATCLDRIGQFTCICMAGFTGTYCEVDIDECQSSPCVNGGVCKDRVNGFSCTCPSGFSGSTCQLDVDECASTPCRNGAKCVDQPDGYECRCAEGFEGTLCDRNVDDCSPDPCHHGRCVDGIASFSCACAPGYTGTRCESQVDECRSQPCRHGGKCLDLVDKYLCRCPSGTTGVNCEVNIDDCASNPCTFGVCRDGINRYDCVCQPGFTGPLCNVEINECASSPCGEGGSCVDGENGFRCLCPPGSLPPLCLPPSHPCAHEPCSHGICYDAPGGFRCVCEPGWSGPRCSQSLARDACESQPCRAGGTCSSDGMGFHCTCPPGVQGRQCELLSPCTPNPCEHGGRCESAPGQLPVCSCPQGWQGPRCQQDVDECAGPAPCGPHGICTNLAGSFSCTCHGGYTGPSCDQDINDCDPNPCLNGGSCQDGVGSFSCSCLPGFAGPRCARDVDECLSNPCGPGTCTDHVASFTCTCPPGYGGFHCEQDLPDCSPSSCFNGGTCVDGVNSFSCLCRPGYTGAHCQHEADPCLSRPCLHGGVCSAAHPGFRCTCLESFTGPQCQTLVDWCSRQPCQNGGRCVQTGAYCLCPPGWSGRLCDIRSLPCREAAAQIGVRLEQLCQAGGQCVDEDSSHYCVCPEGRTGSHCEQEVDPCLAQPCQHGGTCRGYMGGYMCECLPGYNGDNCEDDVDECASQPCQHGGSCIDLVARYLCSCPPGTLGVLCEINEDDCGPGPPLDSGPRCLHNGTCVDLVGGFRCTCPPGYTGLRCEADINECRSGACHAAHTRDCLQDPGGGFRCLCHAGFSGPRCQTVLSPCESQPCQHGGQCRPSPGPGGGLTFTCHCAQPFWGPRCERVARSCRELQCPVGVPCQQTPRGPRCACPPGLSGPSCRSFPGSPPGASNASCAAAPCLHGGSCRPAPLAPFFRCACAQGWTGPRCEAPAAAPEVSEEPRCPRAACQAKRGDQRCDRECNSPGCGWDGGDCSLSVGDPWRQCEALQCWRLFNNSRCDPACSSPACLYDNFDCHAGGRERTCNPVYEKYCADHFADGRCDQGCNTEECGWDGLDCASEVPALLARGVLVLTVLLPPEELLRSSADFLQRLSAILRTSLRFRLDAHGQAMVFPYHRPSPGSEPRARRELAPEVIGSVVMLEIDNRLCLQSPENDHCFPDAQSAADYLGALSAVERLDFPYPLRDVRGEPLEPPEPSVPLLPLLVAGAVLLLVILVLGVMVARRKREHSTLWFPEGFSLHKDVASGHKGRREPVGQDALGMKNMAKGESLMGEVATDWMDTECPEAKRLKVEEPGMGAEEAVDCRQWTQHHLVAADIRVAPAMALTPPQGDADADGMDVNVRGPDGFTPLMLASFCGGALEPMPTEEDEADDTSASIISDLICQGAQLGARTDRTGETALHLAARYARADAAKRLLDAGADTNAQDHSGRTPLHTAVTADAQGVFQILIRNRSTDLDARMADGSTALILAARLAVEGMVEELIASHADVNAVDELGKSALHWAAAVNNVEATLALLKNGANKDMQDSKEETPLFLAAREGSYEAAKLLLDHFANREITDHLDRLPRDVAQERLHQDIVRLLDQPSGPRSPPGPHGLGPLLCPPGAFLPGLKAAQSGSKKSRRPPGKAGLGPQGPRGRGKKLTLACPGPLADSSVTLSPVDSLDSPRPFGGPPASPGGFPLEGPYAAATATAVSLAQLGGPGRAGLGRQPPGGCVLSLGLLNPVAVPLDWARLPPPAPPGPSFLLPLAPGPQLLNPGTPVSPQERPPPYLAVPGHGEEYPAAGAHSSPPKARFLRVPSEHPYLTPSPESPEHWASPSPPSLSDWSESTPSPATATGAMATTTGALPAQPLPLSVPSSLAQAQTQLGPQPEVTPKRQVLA

| Compound | composite z-score [1] | composite z-score [2] | composite z-score [3] | composite z-score [4] | composite z-score [5] | composite z-score [6] | composite z-score [7] | z-score [8] | composite z-score [9] | composite z-score [10] | composite z-score [11] | z-score [12] | z-score [13] | z-score [14] | composite z-score [15] | z-score [16] | composite z-score [17] | composite z-score [18] | composite z-score [19] | composite z-score [20] |
| --- | --- | --- | --- | --- | --- | --- | --- | --- | --- | --- | --- | --- | --- | --- | --- | --- | --- | --- | --- | --- |
| COc1cc(COC(C)=O)ccc1OC(C)=O | 0.299 | -0.0075 | 0.188 | 0.209 | 0.137 | 0.14 | -0.464 | -0.681 (inactive) | 0.408 | 0.318 | 0.491 | -2.59 (inactive) | -3.73 (inactive) | -0.724 (inactive) | 0.418 | 3.13 (inactive) | 1.07 | 0.373 | 0.279 | 0.643 |
| C=C(C(=O)CC[C@@H](OC(=O)c1cccnc1)c1ccccc1OCCO)C(C)C | -0.44 | 0.447 | -0.119 | 0.0736 | 0.151 | 0.21 | 0.624 | -0.151 (inactive) | 0.0397 | 0.0156 | 1.44 | -0.73 (inactive) | -0.177 (inactive) | 0.404 (inactive) | -0.263 | 0.144 (inactive) | -0.0666 | 0.535 | 0.272 | -0.0703 |
| [N-]=[N+]=NCc1ccccc1C[C@]1(C(N)=O)COC(c2ccc(OCCCO)cc2)=N1 | 0.293 | 2.02 | -0.0805 | -0.101 | 0.63 | 1.59 | 1.03 | -1.41 (inactive) | 0.847 | 0.154 | 0.945 | -4.72 (inactive) | -1.09 (inactive) | -1.19 (inactive) | 3.1 | 1.95 (inactive) | 0.0567 | -0.572 | 0.31 | 0.0641 |
| CCCCC(CC)C(O)C1C=CC2C(=O)N(Cc3ccccc3)C(=O)C2N1n1cnnc1 (stereo not given) | 0.168 | -0.367 | -0.0305 | 0.175 | 0.0048 | -0.343 | 1.1 | -0.302 (inactive) | 0.246 | -0.199 | 0.249 | -0.279 (inactive) | -0.359 (inactive) | -0.435 (inactive) | 0.77 | -1.05 (inactive) | -0.0238 | -0.0141 | -0.22 | -0.0253 |
| COC(=O)C(CC#Cc1ccc2c(c1)[C@]1(C(=O)N2)[C@H](c2ccc(OCCO)cc2)N2[C@H](c3ccccc3)[C@H](c3ccccc3)OC(=O)[C@H]2[C@@H]1C(=O)Nc1nc2ccccc2s1)C(=O)OC | -0.319 | -0.164 | 0.0519 | 0.465 | 1.03 | 1.36 | 1.19 | 2.62 (inactive) | 0.582 | 0.0156 | 1.58 | 2.63 (inactive) | 2.22 (inactive) | 3.14 (inactive) | 2.45 | 2.13 (inactive) | -0.175 | 1.41 | 1.09 | 0.0562 |
